What was measured:
Assay in all cases: cross-linking mass spectrometry
Details in all cases: not determined
COPS3 = COPS3 (UniProt Q9UNS2)
ELOB = ELOB (UniProt Q15370)
COPS7B = COPS7B (UniProt Q9H9Q2)
Chain of UniProt Q9H9Q2 (Q9H9Q2 whole entry): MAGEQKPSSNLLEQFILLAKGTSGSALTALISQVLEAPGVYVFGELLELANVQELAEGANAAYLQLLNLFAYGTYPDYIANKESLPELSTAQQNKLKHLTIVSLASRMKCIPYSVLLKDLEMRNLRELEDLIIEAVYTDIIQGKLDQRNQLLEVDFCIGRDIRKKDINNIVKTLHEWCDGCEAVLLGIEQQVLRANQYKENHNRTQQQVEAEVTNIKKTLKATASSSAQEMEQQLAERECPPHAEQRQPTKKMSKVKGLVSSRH

Chain of UniProt Q9UNS2 (Q9UNS2 whole entry): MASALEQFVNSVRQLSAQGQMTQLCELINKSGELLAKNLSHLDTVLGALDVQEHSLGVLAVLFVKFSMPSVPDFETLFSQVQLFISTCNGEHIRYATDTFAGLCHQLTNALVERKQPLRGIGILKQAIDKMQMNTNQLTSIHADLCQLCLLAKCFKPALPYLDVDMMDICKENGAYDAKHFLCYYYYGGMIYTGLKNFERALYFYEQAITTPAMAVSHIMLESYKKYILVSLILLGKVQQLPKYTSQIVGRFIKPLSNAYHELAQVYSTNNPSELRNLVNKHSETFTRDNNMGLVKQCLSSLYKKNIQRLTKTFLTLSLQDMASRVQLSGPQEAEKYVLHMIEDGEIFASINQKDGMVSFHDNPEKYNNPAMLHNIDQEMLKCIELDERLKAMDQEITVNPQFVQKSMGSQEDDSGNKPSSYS
Chain of GPS1 (Q13098 whole entry): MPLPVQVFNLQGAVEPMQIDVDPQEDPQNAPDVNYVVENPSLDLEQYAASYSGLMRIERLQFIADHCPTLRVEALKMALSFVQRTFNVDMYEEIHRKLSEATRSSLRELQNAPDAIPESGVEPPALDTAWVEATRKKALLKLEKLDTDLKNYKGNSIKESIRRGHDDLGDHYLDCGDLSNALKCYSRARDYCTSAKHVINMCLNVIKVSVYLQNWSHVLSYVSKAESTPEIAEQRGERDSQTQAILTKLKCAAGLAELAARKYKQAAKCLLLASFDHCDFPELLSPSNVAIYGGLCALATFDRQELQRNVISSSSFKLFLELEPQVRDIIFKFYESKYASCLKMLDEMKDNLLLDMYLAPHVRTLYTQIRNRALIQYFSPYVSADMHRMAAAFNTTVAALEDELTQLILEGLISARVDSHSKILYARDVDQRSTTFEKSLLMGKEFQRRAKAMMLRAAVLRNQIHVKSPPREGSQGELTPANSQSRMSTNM
Chain of COPS2 (P61201 whole entry): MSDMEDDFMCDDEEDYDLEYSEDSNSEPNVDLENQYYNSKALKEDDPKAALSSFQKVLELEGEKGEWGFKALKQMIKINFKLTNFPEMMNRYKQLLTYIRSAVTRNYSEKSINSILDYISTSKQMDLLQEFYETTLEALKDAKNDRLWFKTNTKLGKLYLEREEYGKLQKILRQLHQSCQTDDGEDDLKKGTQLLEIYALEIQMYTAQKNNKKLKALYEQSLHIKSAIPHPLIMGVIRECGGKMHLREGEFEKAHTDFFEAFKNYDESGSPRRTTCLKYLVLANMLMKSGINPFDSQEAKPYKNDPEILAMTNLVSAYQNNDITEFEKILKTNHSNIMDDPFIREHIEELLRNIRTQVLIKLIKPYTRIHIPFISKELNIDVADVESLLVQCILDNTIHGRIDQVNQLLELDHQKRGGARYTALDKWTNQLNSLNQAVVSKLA
Chain of UniProt Q15370 (Q15370 whole entry): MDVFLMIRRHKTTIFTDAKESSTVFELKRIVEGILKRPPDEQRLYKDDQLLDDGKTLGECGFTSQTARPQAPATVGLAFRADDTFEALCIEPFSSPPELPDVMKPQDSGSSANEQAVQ

Row | Substance | cross-linked residues (COPS3) | cross-linked residues (ELOB) | cross-linked residues (COPS7B)
1 | GPS1, Q13098 | K467 - K406 | K158 - K19 | 
2 | COPS2, P61201 | K426 - K243 |  | K426 - K199
